Bioassay records (PubChem)
Autofluor counter: flagged as autofluorescent in microsphere protease counterscreen | fluorescence intensity (no concentration beside the values) | AID 624483 | actives 3.1% (n = 360,000) | compound autofluorescence counterscreen, microsphere flow cytometry; hits give high values; in the data active means fluorescence intensity above about 16000; inconclusive means no clear call, values can overlap the other calls
BoNT-F LC inh: BoNT F light chain protease inhibition. actives 0.22% (n = 360,000). inhibition, % at 10 µM. Multiplex microsphere protease cleavage assay, flow cytometry; in the data active means inhibition above about 35%, passing the limit was not always enough; inconclusive means no clear call, values can overlap the other calls; further: plate controls were buffer without enzyme for full effect and enzyme alone for no effect
MazF activator: increases E. coli MazEF RNase cleavage of RNA; FAM/BHQ RNA-DNA oligo cleavage fluorescence, 5 h; activation, % at 20 µM; actives 0.32% (n = 350,000); AID 504720; in the data active means activation above about 50%
Target sequence (P0AE70 whole entry, looked up): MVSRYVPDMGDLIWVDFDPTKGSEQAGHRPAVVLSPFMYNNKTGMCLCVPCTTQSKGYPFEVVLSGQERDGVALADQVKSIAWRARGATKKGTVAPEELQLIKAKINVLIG
BoNT A protease: inhibitors of Botulinum neurotoxin A light chain protease; multiplex microsphere protease substrate cleavage, flow cytometry; inhibition, % at 10 µM; actives 0.17% (n = 360,000); AID 588499; further: plate controls were buffer without enzyme for full effect and enzyme alone for no effect
Anthrax LF inh2: anthrax lethal factor protease inhibition | actives 0.12% (n = 360,000) | inhibition, % at 10 µM | AID 588501 | multiplex microsphere protease cleavage assay, LF; further: plate controls were buffer without enzyme for full effect and enzyme alone for no effect
Active calls of the source: *; ? = inconclusive; / = no result shown. Hits are enriched below; roughly 3.7% of the tested compounds scored in any of these assays. Unless noted, no stated cut-off is given here; in the data, active means inhibition above about 30%; inconclusive means no clear call, values can overlap the other calls; inactive means below that.

SMILES	Autofluor counter	BoNT-F LC inh	MazF activator	BoNT A protease	Anthrax LF inh2
CCCN1Cc2cccc(C(=O)Nc3cc(OC)cc(OC)c3)c2C1=O	22619*	2	-12	1	-8
CCN(CC)c1ccc(O)c(C=Nc2ccc(C)c(C)c2)c1	2838	7	-2	50*	23
O=C(NCN1CCc2ccccc2C1)c1ccccc1	17046*	-6	4	-2	-1
Cc1ccc(/C=c2\sc3nc(-c4cccs4)nn3c2=O)o1	20038*	3	-4	1	-4
O=C(NCc1ccc(F)cc1F)[C@@H]1CCCN1C(=O)[C@@H]1CCCN1C(=O)c1cccs1	5882	8	/	0	3
Cc1ccc(CSc2nnc(-c3ccc(S(=O)(=O)N4CCCC4)cc3)o2)cc1	22758*	-5	-41	0	-6
CCc1nc(SCC(=O)N2CCCC2)c2ccccc2n1	10605	0	1	1	0
Nc1ccc(S(=O)(=O)NC(Cc2ccccc2)C(=O)O)cc1 (centres undefined)	3846	3	10	-4	-8
Fc1ccc(COc2ccc(Br)cc2CNCc2ccncc2)cc1	8031	-6	-1	0	-1
CCOc1ccc(OCCNC(=O)C(NC(=O)c2c(F)cccc2F)C(C)C)cc1 (centres undefined)	/	/	9	/	/
COc1ccc(-c2[nH]ncc2Oc2ccccc2OC)c(O)c1	24038*	-8	-2	-4	-6
O=C(NCc1ccncc1)c1cn(-c2ccccc2)nc1-c1cccnc1	4307	-1	6	0	1
O=C(CCc1ccccc1)NNC(=O)c1ccc(NC(=O)c2ccccc2)cc1	2080	-24	-4	-2	0
COc1ccc(Cn2ccnc2)cc1Br	23086*	-5	9	-1	0
COc1ccc2nc(C)cc(SCC(=O)N/N=C/c3ccc(O)c(O)c3)c2c1	4307	-7	10	0	-3
Cc1ccc(-n2nnnc2-c2ccco2)cc1	4255	-26	10	0	3
CCN(CC)CCN1C(=O)C(=O)/C(=C(/O)c2c(C)[nH]c(C(=O)OC)c2C)C1c1ccccc1 (centres undefined)	/	/	-4	/	/
CN(Cc1ccco1)C(=O)[C@H](Cc1ccccc1)NC(=O)CC[C@H]1O[C@@H](n2ccc(=O)[nH]c2=O)[C@H](O)[C@@H]1O	4359	4	/	0	-6
O=C(N/C(=C/c1ccco1)C(=O)N1CCCCCC1)c1ccccc1	3152	13	2	3	4
O=C(Nc1ccc(S(=O)(=O)N2CCCC2)cc1)c1cnccn1	2472	0	-1	0	0
Cc1c(N=Cc2cc3c(cc2Cl)OCO3)c(=O)n(-c2ccccc2)n1C	23177*	0	5	1	-3
CCN1CCc2c(sc(NC(=O)c3ccc(C(=O)c4ccccc4)cc3)c2C(N)=O)C1	6112	-6	274*	0	6
COc1ccccc1CNCC(O)(c1ccc(Cl)cc1)c1ccc(Cl)cc1	23819*	-17	-14	?	-4
Cc1nc(C)c(C(=O)Nc2ccc(Oc3ccccc3)cc2)o1	19915*	3	0	4	1
CCC(=O)Oc1ccc(C(=O)Nc2ccc3c(c2)C(=O)N(C2CCCCC2)C3=O)cc1	19149*	4	-1	3	-4
SMILES	Autofluor counter	BoNT-F LC inh	MazF activator	BoNT A protease	Anthrax LF inh2
COc1ccccc1NC(=O)C(C)OC(=O)C1CCC(C(C)(C)C)CC1 (centres undefined)	4985	-4	0	2	-1
COc1ccc(C(C)(C)C)cc1NC(=O)c1ccoc1C	21536*	-1	2	1	-9
Cc1ccccc1OCCN=Cc1c(O)n(C)c(=O)n(C)c1=O	22922*	3	1	2	1
Cc1ccc(-n2ncc(N(C)C)c(Cl)c2=O)cc1	2436	-10	-12	0	0
O=C(O)CN(Cc1ccccc1)S(=O)(=O)c1ccc(F)cc1	20545*	-6	-7	-3	1
CCCCn1c(O)c(/C=C2\C=Nc3ccccc32)c(=O)[nH]c1=O	3902	7	255*	-3	14
Nc1nncn1C(=O)c1cc(Br)ccc1Cl	9504	-3	-2	1	9
CC(C)COP(=O)(c1ccc(N(C)C)cc1)C(O)c1ccccn1 (centres undefined)	10074	5	8	1	1
CN(Cc1nc(-c2ccncc2)no1)S(=O)(=O)c1ccc(Br)cc1	2858	-4	2	0	-1
COc1ccc(NC(=O)CN(Cc2ccccc2)S(C)(=O)=O)cc1	23289*	0	6	2	0
NC(c1csc(Nc2nccc(C(F)(F)F)n2)n1)C1CCCCC1 (centres undefined)	3721	-11	/	0	-4
COc1nc(N)c(S(=O)(=O)c2ccccc2)cc1C#N	22871*	1	-22	?	0
Cc1ccc(C)c(CC(=O)N2CCCCC2c2cc(C(=O)Nc3cccc(C#N)c3)no2)c1 (centres undefined)	3902	-2	/	0	5
CCOc1ccc(-c2nnc(SCC(=O)Nc3ccc4c(c3)c3ccccc3n4CC)n2N)cc1	16867*	-2	-16	-1	0
C[C@@H]1CN([C@H](C)CO)C(=O)CCCn2nncc2CO[C@H]1CN(C)S(=O)(=O)c1ccc2c(c1)OCCCO2	2921	-5	6	0	-10
CCCN(CCC)C(=O)CC(c1ccccc1)c1cc(Br)ccc1O (centres undefined)	22655*	2	-7	4	-1
O=C(C1CC(=O)N(c2ccccc2)C1)N1CCN(c2ccccc2)CC1 (centres undefined)	5685	2	7	1	5
CCN(CC)CCn1c(=O)n(-c2ccc(Cl)cc2)c(=O)c2c3c(sc21)CN(C)CC3	5059	?	660*	2	-16
Cc1ccc(NC(=O)CSCc2cc(=O)n3cc(C)sc3n2)cc1	6027	1	18	-1	-4
CCCc1cc(N2CCCC(C(=O)NCC)C2)n2ncnc2n1 (centres undefined)	20607*	1	3	0	0
COc1ccc(-c2ccc(SCC(=O)N3CCCC3)nn2)cc1OC	19444*	6	8	3	0
C=CCn1c(C)nnc1SCC(=O)Nc1ccc2c(c1)OCCO2	2910	-3	7	0	-2
C=CCn1c(OCc2ccccc2)n[nH]c1=S	3056	-25	2	-1	8
CCOC(=O)C1=NN(c2ccccc2C)C2=NC(C)=C(C(=O)OC)C(c3cccs3)N12 (centres undefined)	17523*	6	2	7	-10
Cc1cc(NS(=O)(=O)c2ccc(NC(=O)NC3CCCCC3)cc2)no1	17035*	-5	3	-4	-7
SMILES	Autofluor counter	BoNT-F LC inh	MazF activator	BoNT A protease	Anthrax LF inh2
O=C(Nc1nc2ccc(S(=O)(=O)N3CCCCC3)cc2s1)c1ccncc1	3655	-7	-3	1	-1
O=C(COC(=O)c1cncc(Br)c1)NC1CCCCCC1	4808	2	11	31*	25
CCc1ccc2[nH]c(=O)c(C(c3nnnn3Cc3ccccc3)N3CCOCC3)cc2c1 (centres undefined)	21543*	0	-2	?	-3
Cc1cc(C)n2nc(C)c(-c3ccc(Cl)cc3)c2n1	3937	-22	8	-2	-21
CCOC(=O)c1c(-c2ccc(C)o2)csc1NC(=S)NC(=O)c1cccs1	2109	-7	1	-1	-1
Cc1nc2nc(Cc3ccccc3)[nH]n2c(=O)c1Cc1ccccc1	4953	-43	-7	-4	-5
